This passage reports growth results from PubChem BioAssay (NCI).

The panel holds about 83,000 compounds, 20% with a hit somewhere; the sample as a whole holds those more often.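 Cells were grown in 96-well plates and exposed to the test compound at a single concentration for 48 hours; results are reported as percent growth, with values below 10 considered active.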 Values without a mark were called inactive. The source made the active and inactive calls.

The subject of this assay is SW-620 colon. Description: NCI-60 one-dose screen, 48 h (100 = growth as untreated, 0 = no growth, -100 = all killed). As to conditions: 10 µM unless noted. The protocol:
Growth inhibition of the SW-620 human tumor cell line is measured as a screen for anti-cancer activity. Cells are grown in 96 well plates and exposed to the test compound for 48 hours. Compounds are tested at a single concentration, which is 10^-5 M for most compounds. The reported endpoint is percent growth (GI% or GIPRCNT), where numbers from 0 - 100% represent growth inhibition, and numbers from -100% - 0 represent cell death. For example, a value of 40 represents 60% growth inhibition. A value of 0 means no net growth occurred over the course of the experiment. A value of -40 indicates 40% of cells at the beginning of the experiment died by the end of the experiment. A value of -100 means all cells are dead at the end of the experiment.
NCI-60 Human Tumor Cell Lines Screen was performed using the standard one-dose NCI protocol, which is described in more detail at https://dtp.cancer.gov/discovery_development/nci-60/default.htm.
Compounds with GIPRCNT values below 10 were considered active. Activity score was based on GIPRCNT using the following formula: […]
Score is 0 for GIPRCNT values of 100 or above, 50 for GIPRCNT values of 0, and 100 for GIPRCNT values of -100.
On to `CCCCN1C(=O)/C(=c2\sc3n(c2=O)C2C(NN=3)N(CC)C(=O)N2CC)c2cc(Cl)ccc21` (stereo not given), for which the growth was 58.2%.

As to `CN(C)CCCNc1c2ccccc2nc2c1oc1ccc(Cl)cc12`, the growth is 9.93% (active).

As to `CN(C)CCCNc1c2ccc(Cl)cc2nc2c1oc1ccccc12`, the growth is -1.01% (active).

In the case of `COc1ccc(-c2nc3ccc(-c4nnc(SCC(=O)Nc5ccc(C(=O)/C=C/c6ccccc6)cc5)o4)cc3[nH]2)cc1OC`, the growth was 104%.

Turning to `C#Cc1nc(C2=C(C)C(=O)/C(=N/OC(C)=O)C2)cs1`, the growth is 110%.

With `O=C(c1ccc(Cl)cc1)C1[C@H](c2ccc(Cl)cc2)[C@@H](c2ccccc2)NC12C(=O)Nc1ccc(Br)cc12` (stereo not given in full), the growth was 36.3%.

`Cc1ccc(/C=C/c2nn3c(-c4ccco4)nnc3s2)cc1C`: the growth was 98.5%.

With `COc1cccc(N2CCN(c3ncnc4c3[nH]c3ccc(F)cc34)C[C@@H]2C)c1`, the growth was -3.32% (active).

Regarding `Clc1ccc2c(OCCCN3CCOCC3)c3oc4ccccc4c3nc2c1`, the growth is 19.2%.

As to `COc1ccc(C(=O)/C=C/c2ccc(Oc3nc(NCCO)nc(N4CCOCC4)n3)c(OC)c2)cc1`, the growth is 0.395% (active).

Take `N[C@@H](Cc1cn(-c2c3ccccc3nc3ccccc23)nn1)C(=O)O`: the growth was 105%.

Take `NC(=O)c1c(NC(=O)c2ccc(C3CCCCC3)cc2)sc2c1CCC(=O)C2`: the growth is 10.4%.

For `NS(=O)(=O)c1cccc(Nc2nc(SCC(=O)c3ccc(Cl)cc3)nc3ccccc23)c1`, the growth is 79.3%.

Consider `COc1ccc(/C=N/NC(=O)c2[nH]c3ccc(Br)cc3c2-c2ccccc2)s1`, for which the growth is 18.2%.

Turning to `C=CCn1c(SCC(=O)c2ccc(Br)cc2)nnc1-c1c[nH]c2ccccc12`, the growth was 110%.

With `COc1cc(-c2ccc3ncnc(NC(C)c4ccccc4)c3c2)cnc1OC` (stereo not given), the growth is 69.2%.

For the molecule `COc1cc(OC)c(S(=O)(=O)NNC(=O)c2ccncc2)cc1C(=O)/C=C/c1ccc(C)cc1`, the growth was 74.8%.

With `CC(C)(C)Nc1nc2c(OCCc3ccccc3)cccn2c1-c1ccccc1Cl`, the growth is 11.5%.

With `COc1ccc([C@@H]2c3[nH]c4ccccc4c3CC3C(=O)N(C4CCN(Cc5c(F)cccc5F)CC4)CC(=O)N32)c(OC)c1` (stereo not given in full), the growth is 64.6% [5.26 µM].

Turning to `Fc1ccc(-c2nc(C(Cl)Cl)nc3cc(-c4ccccc4)nn23)cc1`, the growth was -35.7% (active).

For the molecule `O=C(CCCN1C(=O)/C(=C/c2ccccc2F)SC1=S)N1CCOCC1`, the growth is 95.2%.

As for `Clc1ccc2oc3c(OCCCn4ccnc4)c4ccccc4nc3c2c1`, the growth is 36.1%.

Consider `COc1ccc(/C=C/C(=O)c2ccc(NC(=O)CSc3nnc(-c4ccc5nc(-c6ccc(Cl)cc6)[nH]c5c4)o3)cc2)cc1`, for which the growth was 106%.

As for `CO/N=C1\CCc2c(sc(NC(=O)c3cccc(C(F)(F)F)c3)c2C(N)=O)C1`, the growth is 43.4%.

For `COc1cc2nc(-c3ccc(Cl)cc3)cc(OCCCNCC3CCCO3)c2cc1OC` (stereo not given), the growth is 54.3%.

For the molecule `OC1CCN(CCCOc2c3ccccc3nc3c2oc2ccccc23)CC1`, the growth is 1.37% (active).

In the case of `Clc1ccc2c(NCCCN3CCOCC3)c3oc4ccc(Cl)cc4c3nc2c1`, the growth is 27.5%.

For the molecule `O=C(CSc1nc2sc3c(c2c(=O)n1-c1ccc(Cl)cc1)CCCC3)NNC(=O)Nc1cccc(C(F)(F)F)c1`, the growth is 22.1%.

On to `Nc1c(C(=O)Nc2ccc(Cl)cc2)sc2nc(-c3cnccn3)cc(-c3cccs3)c12`, for which the growth was 66.3%.

For `Cc1nc(-c2cc3ccccc3oc2=O)ccc1C(=O)/C=C/c1ccc(Cl)c(Cl)c1`, the growth is 101%.

For `COc1cc(/C=C/C(=O)c2ccc(C(F)(F)F)cc2)ccc1Oc1nc(NCCO)nc(N2CCOCC2)n1`, the growth is -3.75% (active).

As to `CCCC(=O)NC(c1cccnc1)c1cc(C)c2cccnc2c1O` (stereo not given), the growth is 33.4%.

Turning to `N#Cc1c(-c2ccc(F)cc2)nc2c(C#N)c(Nc3ccccc3)nn2c1N`, the growth was 106%.

On to `Cc1cccc2sc(/N=C(\N)C(Br)Br)nc12`, for which the growth is -40.2% (active).

On to `O=C(CN1CCOCC1)NNc1ncnc2ccccc12`, for which the growth is -26% (active).

As to `O=C1c2c(c3c4cc(Br)ccc4[nH]c3c3ccc4ccccc4c23)C(=O)N1CCO`, the growth was 75.9%.

As to `C#Cc1nc(C2=C(C)C(O)CC2)cs1` (stereo not given), the growth was 121%.

Consider `Clc1ccc2c(NCCCn3ccnc3)c3oc4ccc(Cl)cc4c3nc2c1`, for which the growth is 57%.

For the molecule `CC(=O)Oc1ccccc1C(=O)Nc1ccc(C(=O)/C=C/c2cccs2)cc1`, the growth is 107%.

For the molecule `O=C(Nc1nc2ccc(O)cc2s1)c1cccc(C(F)(F)F)c1`, the growth was 52.1%.
